KCNQ2 block: KCNQ2 (rat) channel inhibition; B-score at 10 µM; O88943; 310,000 compounds, 1.1% hits; CHO-K1 KCNQ2, FluxOR thallium flux, 20 min; hits give low values; AID 2156;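 active = fluorescence ratio B-score at most minus 3 library SDs, with starting brightness B-score within 2 library SDs, cut at about -5.5 in these data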
KCNQ2 enhance: KCNQ2 (rat) channel potentiation. 310,000 compounds, 0.54% hits. CHO-K1 KCNQ2, FluxOR thallium flux fluorescence; hits give high values. B-score at 10 µM. O88943. AID 2239;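 active = fluorescence ratio B-score at least 3 SD of library B-scores, with initial fluorescence B-score within 3 of them, cut at about 5.3 in these data; same plate scores as AID 2156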;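 also: B-score of peak minus minimum over baseline fluorescence ratio after K+ and Tl+ stimulus; positive B-score means potentiation of KCNQ2 with more thallium influx and brighter signal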
KCNQ2 block conf: confirmation of rat KCNQ2 potassium channel inhibitors. shares compounds with KCNQ2 block. KCNQ2-expressing cells, thallium flux, inhibition; hits give low values. activity change, negative = inhibition, % at 10 µM. 1,000 compounds, 57% hits
KCNQ1 spec: human KCNQ1 activity in KCNQ2 inhibitor specificity screen; shares compounds with KCNQ2 block; KCNQ1-expressing cells, FluxOR thallium flux fluorescence; hits give low values; activity change, negative = inhibition, % at 10 µM; 1,000 compounds, 15% hits;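 active = activity change at least 3 SD of negative controls below their mean in both duplicate wells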;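 also: CHO cells stably transfected with KCNQ1 and depolarized by potassium stimulus; peak minus minimum fluorescence over baseline after thallium addition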
Target sequence (P51787 whole entry, looked up): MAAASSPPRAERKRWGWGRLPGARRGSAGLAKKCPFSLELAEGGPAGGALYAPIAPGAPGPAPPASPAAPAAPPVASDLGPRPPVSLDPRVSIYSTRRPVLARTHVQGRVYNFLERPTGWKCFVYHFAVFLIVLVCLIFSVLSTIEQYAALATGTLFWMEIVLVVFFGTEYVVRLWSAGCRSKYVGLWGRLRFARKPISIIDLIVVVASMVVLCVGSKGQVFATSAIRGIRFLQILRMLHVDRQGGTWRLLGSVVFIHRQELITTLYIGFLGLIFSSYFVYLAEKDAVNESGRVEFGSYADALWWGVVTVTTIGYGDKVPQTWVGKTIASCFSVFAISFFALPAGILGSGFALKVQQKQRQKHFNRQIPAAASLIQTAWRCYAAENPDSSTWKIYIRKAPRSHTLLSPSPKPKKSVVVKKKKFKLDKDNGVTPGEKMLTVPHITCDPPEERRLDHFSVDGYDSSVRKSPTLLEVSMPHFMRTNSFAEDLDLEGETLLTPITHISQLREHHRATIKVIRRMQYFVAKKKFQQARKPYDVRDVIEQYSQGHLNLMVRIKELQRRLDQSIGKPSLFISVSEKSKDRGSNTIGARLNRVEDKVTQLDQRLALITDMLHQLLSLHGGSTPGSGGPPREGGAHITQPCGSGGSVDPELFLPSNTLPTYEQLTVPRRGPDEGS
CHO parental ctr: activity in parental CHO cells lacking KCNQ2. shares compounds with KCNQ2 block. thallium flux counter-screen; hits give low values. activity change, % at 10 µM. 1,000 compounds, 14% hits. AID 493029
KCNQ2 inh confirm: blocks rat KCNQ2 current in automated patch clamp; shares compounds with KCNQ2 block; KCNQ2-expressing cells; calls only at 10 µM; 550 compounds, 49% hits; AID 588531
Each line names hits and unclear results; the compound was inactive in the other large screens (follow-up assays come after a bar, where shown). A selection: hits, their analogues and other compounds. The true share with any hit is near 1.6%. Unless noted, no rule for the calls is given here.

Cc1ccc(N2C(=O)N(CC(=O)NCc3ccccc3Cl)C(=O)C2C)cc1 (centres undefined)	KCNQ2 block -6.6 | KCNQ2 block conf -28% | KCNQ1 spec inactive | CHO parental ctr inactive | KCNQ2 inh confirm active
CCNc1nc(NC(C)C)nc(SCCOC(=O)c2ccccc2)n1	none (no result: KCNQ2 enhance)
COc1cc(C)c(C(=O)Oc2cc(C)c(C(=O)O)c(O)c2C)c(O)c1C	none
CCOc1ccc(-c2cnc(NCc3cccc4ccccc34)n2CCOC)cc1	KCNQ2 block -9.7 | KCNQ2 block conf inactive | KCNQ1 spec inactive | CHO parental ctr inactive
N=c1c2c(ncn1Cc1ccco1)Oc1ccc3ccccc3c1C2c1ccccc1 (centres undefined)	none
COc1ccc(NC(=O)CC2C(=O)N(C)C(=S)N2Cc2ccc3c(c2)OCO3)cc1 (centres undefined)	none
CC1CCC(C(C)C)C(OC(=O)Cn2c(-c3ccc(Cl)cc3)[n+](C)c3ccccc32)C1 (centres undefined)	KCNQ2 block -6.7 | KCNQ2 block conf -45.5% | KCNQ1 spec -46.0% | CHO parental ctr -48.0% | KCNQ2 inh confirm active
COc1ccc2oc(C(=O)NCCN3CCOCC3)c(C)c2c1OC	none
Cc1cc(C)cc(C(=O)NC(CC(N)=O)c2ccc(NCCN3CCCC3)c([N+](=O)[O-])c2)c1 (centres undefined)	none
Cc1coc2c1C(=O)C(=O)c1c-2ccc2c1CCCC2(C)C	none (no result: KCNQ2 enhance)
CC(Sc1nc(C(C)(C)C)cc(-c2ccccc2)c1C#N)C(=O)Nc1ccccc1 (centres undefined)	none (no result: KCNQ2 enhance)
O=C(Cc1c(F)cccc1Cl)Nc1ccccc1-c1ccccc1	none (no result: KCNQ2 enhance)
NC(=O)c1ccccc1NC(=O)C1CCCO1 (centres undefined)	none
C=CCn1c(/N=C/c2ccc(N(C)C)cc2)nc2ccccc21	KCNQ2 block -7.3 | KCNQ2 block conf inactive | KCNQ1 spec inactive | CHO parental ctr inactive
COc1cc(NC(=O)c2cc3nc(-c4ccccc4)cc(-c4ccccc4)n3n2)cc(OC)c1OC	KCNQ2 block -7.1 | KCNQ2 block conf inactive | KCNQ1 spec inactive | CHO parental ctr inactive
Cc1cc(C(c2ccc(C)o2)c2ccc(C)o2)c(O)c([N+](=O)[O-])c1	KCNQ2 block -8.9 | KCNQ2 block conf inactive | KCNQ1 spec inactive | CHO parental ctr inactive
CSc1ccc(CN2C(=O)NC3(CCCCCCC3)C2=O)cc1	none
CCOC(=O)N1CCN(c2nc3ccccc3nc2C(C#N)C(=O)NCCc2ccccc2)CC1 (centres undefined)	KCNQ2 block -8.7 | KCNQ2 block conf inactive | KCNQ1 spec inactive | CHO parental ctr inactive
O=c1[nH]c(C2CCCN(S(=O)(=O)c3ccccc3)C2)nc2c1nnn2Cc1ccccc1Br (centres undefined)	none
O=C(CSc1nncc(=O)[nH]1)NC1CCCCC1	none
COc1cc(/C=N/NC(=O)Cc2ccccc2)ccc1Oc1ccc([N+](=O)[O-])cc1[N+](=O)[O-]	none
CC1Cc2ccccc2N1C(=O)CNc1ccccc1N1CCCCC1 (centres undefined)	KCNQ2 block -8.36 | KCNQ2 block conf inactive | KCNQ1 spec inactive | CHO parental ctr inactive
O=C(c1cc2ccccc2o1)N(Cc1ccco1)Cc1cccs1	KCNQ2 block -12 | KCNQ2 block conf -41% | KCNQ1 spec -40% | CHO parental ctr -32% | KCNQ2 inh confirm inactive
Cc1nc(Sc2ccc(Br)cc2)c(C#N)c(C)c1[N+](=O)[O-]	KCNQ2 block -7.65 | KCNQ2 block conf -20.5% | KCNQ1 spec inactive | CHO parental ctr inactive | KCNQ2 inh confirm inactive
CSCCC(NC(=O)c1ccccc1Br)C(=O)N1CCCC(C(F)(F)F)C1 (centres undefined)	KCNQ2 block -9.3 | KCNQ2 block conf -16% | KCNQ1 spec inactive | CHO parental ctr inactive | KCNQ2 inh confirm active
CCN(Cc1ccccc1)C(=O)CCc1nnc(CCCc2ccccc2)o1	KCNQ2 block -10 | KCNQ2 block conf -26% | KCNQ1 spec inactive | CHO parental ctr inactive | KCNQ2 inh confirm active
CC(=O)Oc1ccc(/C=N/NS(=O)(=O)c2ccccc2)cc1	none
COC(=O)c1cn(NC(=O)Cc2ccccc2OC)c(=O)c2ccccc12	none (no result: KCNQ2 enhance)
O=C1c2cccc3c([N+](=O)[O-])ccc(c23)C(=O)N1c1ccccn1	none (no result: KCNQ2 enhance)
CCn1c(SCC(=O)N2CCOCC2)nnc1C(C)NC(=O)c1ccccc1 (centres undefined)	none
CC1CCCN(C(=O)N2c3ccccc3Sc3ccccc32)C1 (centres undefined)	KCNQ2 block -6.9 | KCNQ2 block conf -15% | KCNQ1 spec inactive | CHO parental ctr inactive | KCNQ2 inh confirm inactive
O=[N+]([O-])c1ccc(Cl)c(/C=N/N2CCN(Cc3ccccc3Cl)CC2)c1	KCNQ2 block -7.2 | KCNQ2 block conf inactive | KCNQ1 spec inactive | CHO parental ctr inactive
NCCCCCc1nnc(SCc2ccc(Cl)c(Cl)c2)o1	none
COc1ccc(CC(=O)OCC(=O)NCc2ccco2)cc1OC	none
Cc1ccc(S(=O)(=O)NCCN2CCOCC2)s1	none (no result: KCNQ2 enhance)
CNS(=O)(=O)c1cccc(C(=O)OCC(=O)N2CC(C)OC(C)C2)c1 (centres undefined)	none
COc1cc2cc(C(c3nnnn3C3CCCC3)N(C)C3CCCCC3)c(=O)[nH]c2cc1OC (centres undefined)	KCNQ2 block -9 | KCNQ2 block conf -36% | KCNQ1 spec inactive | CHO parental ctr inactive | KCNQ2 inh confirm active
COc1ccc(N2C(=NC(=O)c3ccccc3)SC3CS(=O)(=O)CC32)cc1 (centres undefined)	none
O=C(NCc1ccccc1)c1cccc(COc2ccccc2Cl)c1	KCNQ2 block -12 | KCNQ2 block conf inactive | KCNQ1 spec inactive | CHO parental ctr inactive
Cc1cccc(C)c1NS(=O)(=O)c1ccc(OCCNS(C)(=O)=O)cc1	none
Cc1nc(C)n(CCNC(=O)c2ccco2)n1	none
COC(=O)COc1c(Cl)cc(Cl)c2ccc(C)nc12	none (no result: KCNQ2 enhance)
O=C(NCc1ccco1)c1ccc(-c2ccccc2Cl)o1	KCNQ2 block -7.1 | KCNQ2 block conf inactive | KCNQ1 spec inactive | CHO parental ctr inactive
CN(C)c1ccc(-n2cccc2/C=C/[N+](=O)[O-])cc1	none (no result: KCNQ2 enhance)
CC(C)(C)OC(=O)NC(CNCc1ccccc1)Cc1ccccc1 (centres undefined)	none (no result: KCNQ2 enhance)
CC1(C)Cc2c(C#N)c(NC3CCCCC3)nc(-c3ccco3)c2CO1	KCNQ2 block -13 | KCNQ2 block conf inactive | KCNQ1 spec inactive | CHO parental ctr inactive
CCN(CC)CCCNC1CCS(=O)(=O)C1 (centres undefined)	KCNQ2 block -6.7 | KCNQ2 block conf inactive | KCNQ1 spec inactive | CHO parental ctr inactive
CC(C)N1C(=O)N(c2cccc(Cl)c2)C(C)(O)CC1(C)C (centres undefined)	none (no result: KCNQ2 enhance)
N#Cc1nc(COc2ccc(F)cc2)oc1N1CCN(Cc2ccccc2)CC1	KCNQ2 block -7 | KCNQ2 block conf -16% | KCNQ1 spec inactive | CHO parental ctr inactive | KCNQ2 inh confirm active
COc1ccc(OC)c(C(C)NC(=O)C23CC4CC(CC(C4)C2)C3)c1 (centres undefined)	none
Cc1ccc(S(=O)(=O)/N=C(\Sc2ccccc2)c2ccccc2)cc1	none (no result: KCNQ2 enhance)
CN1CCN(C2=Cc3ccc(Cl)cc3Sc3ccc(F)cc32)CC1	none (no result: KCNQ2 enhance)

Compound activity from PubChem BioAssay.
